Experimental data published in PubChem BioAssay (EPA / NIEHS).
Activity calls are given as the source filed them. How the source made its calls: active means hit-call score of the fitted dose curve at least 0.9, where 1 is the maximum; inactive means score below 0.9.

Tests used:
Conditions in all cases: mRNA level, 48 h; actives raise or lower the signal
[1] = read-out: cysteine-aspartic acid protease (CASP8), CASP8 (gene 841); assay: LTEA_HepaRG_CASP8: Life Technologies and Expression Analysis (LTEA) Assay for cysteine-aspartic acid protease (CASP8) using HepaRG (AID 2283480)
Summary of the method: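 HepaRG, 48 h exposure, duplicate wells; 8 conc, half-log from 100 uM, 0.5% DMSO. Serum-free induction medium. CASP8 mRNA by TaqMan qRT-PCR, norm. ACTB/GAPDH/POLR2A; gain/loss fitted vs DMSO.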

[2] = read-out: DNA damage-inducible transcript 3 (DDIT3), DDIT3 (gene 1649); assay: LTEA_HepaRG_DDIT3: Life Technologies and Expression Analysis (LTEA) Assay for DNA damage-inducible transcript 3 (DDIT3) using HepaRG (AID 2283488)
Summary of the method: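 HepaRG plated 48 h, switched to serum-free induction medium, dosed 48 h (100 uM top, half-log, 8 pts, 0.5% DMSO, n=2); RNA isolated; DDIT3 by qRT-PCR; bidirectional curve fit vs DMSO.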

[3] = read-out: Cytochrome P450 (CYP1A2), CYP1A2 (gene 1544); assay: LTEA_HepaRG_CYP1A2: Life Technologies and Expression Analysis (LTEA) Assay for Cytochrome P450 (CYP1A2) using HepaRG (AID 2283479)
Summary of the method: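 HepaRG, 48 h exposure, top 100 uM, half-log 8-pt, 0.5% DMSO vehicle, duplicates. Readout: TaqMan qRT-PCR of CYP1A2 mRNA, housekeeping-normalized (ACTB/GAPDH/POLR2A). Gain/loss fit relative to DMSO baseline.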

[4] = read-out: Cytochrome P450 (CYP2B6), CYP2B6 (gene 1555); assay: LTEA_HepaRG_CYP2B6: Life Technologies and Expression Analysis (LTEA) Assay for Cytochrome P450 (CYP2B6) using HepaRG (AID 2283481)
Summary of the method: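 Read-out is CYP2B6 mRNA by TaqMan qRT-PCR, normalized to three housekeeping genes and fitted bidirectionally against 0.5% DMSO baseline. Human HepaRG cells received test chemicals for 48 h, top concentration 100 uM, half-log dilutions.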

CYP2C8 (gene 1558) = assay: LTEA_HepaRG_CYP2C8: Life Technologies and Expression Analysis (LTEA) Assay for CYP2C8 using HepaRG (AID 2283483)
Summary of the method: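 CYP2C8 mRNA induction or loss, by qRT-PCR normalized to ACTB/GAPDH/POLR2A, is read in HepaRG cells after 48 h treatment. Concentrations run from 100 uM down in half-log dilutions, with 0.5% DMSO as vehicle and baseline.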

CYP2C9 (gene 1559) = assay: LTEA_HepaRG_CYP2C9: Life Technologies and Expression Analysis (LTEA) Assay for CYP2C9 using HepaRG (AID 2283484)
Summary of the method: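 Cells plated 48 h, switched to serum-free induction medium, then treated in duplicate for 48 h at eight concentrations (max 100 uM, 0.5% DMSO). RNA then analysed by qRT-PCR for CYP2C9; curves fitted in both directions relative to DMSO.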

CYP2E1 (gene 1571) = assay: LTEA_HepaRG_CYP2E1: Life Technologies and Expression Analysis (LTEA) Assay for CYP2E1 using HepaRG (AID 2283485)
Summary of the method: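 Human liver line HepaRG, plated 48 h, then serum-free induction medium + chemical x 48 h; 8-pt CRC from 100 uM, half-log, 0.5% DMSO, n=2. Readout: CYP2E1 mRNA qRT-PCR vs ACTB/GAPDH/POLR2A; bidirectional fit vs DMSO.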

CYP4A11 (gene 1579) = assay: LTEA_HepaRG_CYP4A11: Life Technologies and Expression Analysis (LTEA) Assay for CYP4A11 using HepaRG (AID 2283486)
Summary of the method: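 CYP4A11 transcript levels were quantified by TaqMan qRT-PCR after HepaRG human liver cells were treated for 48 hours with test chemicals (top 100 uM, half-log dilutions, 0.5% DMSO). Gain or loss of signal was fitted relative to DMSO.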

[5] = read-out: Cytochrome P450 2C19 (Homo sapiens) (UniProt P33261); assay: LTEA_HepaRG_CYP2C19: Life Technologies and Expression Analysis (LTEA) Assay for CYP2C19 using HepaRG (AID 2283482)
Summary of the method: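 HepaRG, 48 h chemical exposure, 8-pt half-log series from 100 uM in 0.5% DMSO, duplicates. Readout: CYP2C19 mRNA by TaqMan qRT-PCR, housekeeping-normalized. Bidirectional fit vs DMSO baseline; phenobarbital 1mM as induction control.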

[6] = read-out: Cytochrome P450 3A4 (Homo sapiens) (UniProt P08684); assay: LTEA_HepaRG_CYP3A4: Life Technologies and Expression Analysis (LTEA) Assay for CYP3A4 using HepaRG (AID 2283487)
Summary of the method: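 CYP3A4 transcript measured by TaqMan qRT-PCR and normalized to three housekeeping genes after 48 h chemical exposure of human HepaRG cells. Top concentration 100 uM, half-log steps, 0.5% DMSO vehicle; gain or loss fitted against DMSO baseline.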

Sequence of Cytochrome P450 2C19 (Homo sapiens) (P33261 whole entry, looked up): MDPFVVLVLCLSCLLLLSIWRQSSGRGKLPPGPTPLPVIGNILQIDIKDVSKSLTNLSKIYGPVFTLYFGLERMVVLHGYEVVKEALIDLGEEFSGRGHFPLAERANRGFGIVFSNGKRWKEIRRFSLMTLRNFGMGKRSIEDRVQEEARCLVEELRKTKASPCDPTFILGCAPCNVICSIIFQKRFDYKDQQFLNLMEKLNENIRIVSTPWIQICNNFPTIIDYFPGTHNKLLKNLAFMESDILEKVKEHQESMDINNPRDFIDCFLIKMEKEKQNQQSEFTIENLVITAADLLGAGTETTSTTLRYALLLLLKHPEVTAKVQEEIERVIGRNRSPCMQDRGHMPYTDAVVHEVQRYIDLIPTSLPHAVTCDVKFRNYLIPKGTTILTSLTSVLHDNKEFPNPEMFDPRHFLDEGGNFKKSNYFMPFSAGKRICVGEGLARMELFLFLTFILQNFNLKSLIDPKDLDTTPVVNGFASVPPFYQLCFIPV
Sequence of Cytochrome P450 3A4 (Homo sapiens) (P08684 whole entry, looked up): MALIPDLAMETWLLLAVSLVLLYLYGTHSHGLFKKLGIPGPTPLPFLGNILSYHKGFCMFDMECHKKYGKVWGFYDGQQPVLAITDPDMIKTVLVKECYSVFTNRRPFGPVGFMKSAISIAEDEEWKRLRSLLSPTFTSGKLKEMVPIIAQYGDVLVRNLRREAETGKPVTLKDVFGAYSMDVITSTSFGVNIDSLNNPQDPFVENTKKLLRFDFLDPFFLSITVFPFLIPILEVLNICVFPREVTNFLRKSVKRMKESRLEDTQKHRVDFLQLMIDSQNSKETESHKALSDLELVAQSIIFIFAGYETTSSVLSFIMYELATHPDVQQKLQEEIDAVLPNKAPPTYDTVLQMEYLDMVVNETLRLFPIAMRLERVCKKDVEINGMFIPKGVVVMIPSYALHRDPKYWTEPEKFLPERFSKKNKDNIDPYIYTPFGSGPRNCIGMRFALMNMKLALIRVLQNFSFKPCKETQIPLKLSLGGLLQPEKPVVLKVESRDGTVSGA

For `CN(C)CCOC(c1ccccc1)c1ccccc1`, the outcome [1] was “inactive” and the outcome [2] was “inactive”.

In the case of `CS(=O)(=O)c1ccc([C@@H](CC2CCCC2)C(=O)Nc2cnccn2)cc1Cl`, the outcome [1] is reported as “inactive” and the AC50 [2] is reported as 71.2 µM (active).

With `O=C(CCCN1CCC(O)(c2ccc(Cl)cc2)CC1)c1ccc(F)cc1` the AC50 [3] was 82.6 µM (active), the outcome [1] was “inactive” and the AC50 [4] was 79.7 µM (active). For the same molecule, the outcome (CYP2C8 (gene 1558)) was “inactive”, the AC50 (CYP2C9 (gene 1559)) was 77.8 µM (active) and the AC50 (CYP2E1 (gene 1571)) was 66.2 µM (active). For the same molecule, the AC50 (CYP4A11 (gene 1579)) was 73.5 µM (active) and the AC50 [2] was 73.9 µM (active).

For `CCC(C)c1ccccc1O` (centres undefined), the outcome [3] was “inactive”, the outcome [1] was “inactive” and the outcome [4] was “inactive”. The outcome [5] was “inactive”, the outcome (CYP2C8 (gene 1558)) was “inactive” and the outcome (CYP2C9 (gene 1559)) was “inactive”. For the same molecule, the outcome (CYP2E1 (gene 1571)) was “inactive”, the outcome (CYP4A11 (gene 1579)) was “inactive” and the outcome [6] was “inactive”. For the same molecule, the outcome [2] was “inactive”.

For `CN(Cc1cnc2nc(N)nc(N)c2n1)c1ccc(C(=O)N[C@@H](CCC(=O)O)C(=O)O)cc1`, the AC50 [3] was 0.0974 µM (active), the outcome [1] was “inactive” and the AC50 [4] was 0.16 µM (active). For the same molecule, the outcome [5] was “inactive”, the outcome (CYP2C8 (gene 1558)) was “inactive” and the AC50 (CYP2E1 (gene 1571)) was 0.222 µM (active). The outcome (CYP4A11 (gene 1579)) was “inactive”, the outcome [6] was “inactive” and the outcome [2] was “inactive”.

With `OCC(CO)(CBr)CBr` the outcome [3] was “inactive”, the outcome [1] was “inactive” and the outcome [4] was “inactive”. For the same molecule, the outcome [5] was “inactive”, the outcome (CYP2C8 (gene 1558)) was “inactive” and the outcome (CYP2C9 (gene 1559)) was “inactive”. For the same molecule, the outcome (CYP2E1 (gene 1571)) was “inactive”, the AC50 (CYP4A11 (gene 1579)) was 0.411 µM (active) and the outcome [6] was “inactive”. The outcome [2] was “inactive”.

For `O=C(c1ccccc1)c1ccccc1`, the outcome [1] was “inactive” and the outcome [2] was “inactive”.

`CC(=O)Nc1ccc(O)cc1` was tested, and the outcome [3] was “inactive”, the outcome [1] was “inactive” and the outcome [4] was “inactive”. The outcome [5] was “inactive”, the outcome (CYP2C8 (gene 1558)) was “inactive” and the outcome (CYP2C9 (gene 1559)) was “inactive”. The outcome (CYP2E1 (gene 1571)) was “inactive”, the outcome (CYP4A11 (gene 1579)) was “inactive” and the outcome [6] was “inactive”. The outcome [2] was “inactive”.

With `CCCCCCCCCCCCOS(=O)(=O)O` the AC50 [3] was 71.2 µM (active), the AC50 [4] was 94.1 µM (active) and the AC50 [5] was 82.1 µM (active). The AC50 (CYP2C9 (gene 1559)) was 79 µM (active), the AC50 (CYP2E1 (gene 1571)) was 92.9 µM (active) and the AC50 [2] was 71.9 µM (active).

In the case of `Cc1[nH]nc2c1N=C(c1ccccc1Cl)c1cc([N+](=O)[O-])ccc1N2`, the AC50 [3] is reported as 11.5 µM (active), the outcome [1] is reported as “inactive” and the AC50 [4] is reported as 8.93 µM (active). For the same molecule, the AC50 [5] was 4.24 µM (active), the AC50 (CYP2C8 (gene 1558)) was 7.45 µM (active) and the AC50 (CYP2C9 (gene 1559)) was 5.12 µM (active). For the same molecule, the AC50 (CYP2E1 (gene 1571)) was 10.1 µM (active), the AC50 (CYP4A11 (gene 1579)) was 5.26 µM (active) and the AC50 [6] was 77.6 µM (active). The outcome [2] was “inactive”.

For `CCCCc1oc2ccccc2c1C(=O)c1cc(I)c(OCCN(CC)CC)c(I)c1`, the outcome [1] was “inactive” and the AC50 [2] was 56.8 µM (active).

For `CCCCC=O`, the outcome [3] was “inactive”, the outcome [1] was “inactive” and the outcome [4] was “inactive”. The outcome [5] was “inactive”, the outcome (CYP2C8 (gene 1558)) was “inactive” and the outcome (CYP2C9 (gene 1559)) was “inactive”. The outcome (CYP2E1 (gene 1571)) was “inactive”, the outcome (CYP4A11 (gene 1579)) was “inactive” and the outcome [6] was “inactive”. For the same molecule, the outcome [2] was “inactive”.

With `N=C(N)c1ccc(OCCCCCOc2ccc(C(=N)N)cc2)cc1` the AC50 [3] was 5.43 µM (active), the AC50 [1] was 30.1 µM (active) and the AC50 [4] was 3.74 µM (active). For the same molecule, the AC50 [5] was 6.53 µM (active), the AC50 (CYP2C8 (gene 1558)) was 3.73 µM (active) and the AC50 (CYP2E1 (gene 1571)) was 6.51 µM (active). The AC50 (CYP4A11 (gene 1579)) was 3.02 µM (active) and the AC50 [2] was 3.45 µM (active).

With `CCCCC(CC)C(=O)O` (centres undefined) the outcome [3] was “inactive”, the outcome [1] was “inactive” and the outcome [4] was “inactive”. The outcome [5] was “inactive”, the outcome (CYP2C8 (gene 1558)) was “inactive” and the outcome (CYP2C9 (gene 1559)) was “inactive”. The outcome (CYP2E1 (gene 1571)) was “inactive”, the outcome (CYP4A11 (gene 1579)) was “inactive” and the outcome [6] was “inactive”. The outcome [2] was “inactive”.

`CCCCCCCCCCCCCCC` was tested, and the outcome [3] was “inactive”, the outcome [1] was “inactive” and the AC50 [4] was 5.89 µM (active). The AC50 [5] was 17.3 µM (active), the outcome (CYP2C8 (gene 1558)) was “inactive” and the outcome (CYP2C9 (gene 1559)) was “inactive”. The AC50 (CYP2E1 (gene 1571)) was 1.94 µM (active), the outcome (CYP4A11 (gene 1579)) was “inactive” and the AC50 [6] was 8.75 µM (active). The outcome [2] was “inactive”.

With `O=C1NS(=O)(=O)c2ccccc21` the outcome [3] was “inactive”, the outcome [1] was “inactive” and the outcome [4] was “inactive”. For the same molecule, the outcome [5] was “inactive”, the outcome (CYP2C8 (gene 1558)) was “inactive” and the outcome (CYP2C9 (gene 1559)) was “inactive”. For the same molecule, the outcome (CYP2E1 (gene 1571)) was “inactive”, the outcome (CYP4A11 (gene 1579)) was “inactive” and the outcome [6] was “inactive”. The outcome [2] was “inactive”.
